From PubChem BioAssay
FMDV FLuc = FMDV antiviral activity by firefly signal. FMDV antiviral cell assay, firefly luciferase signal. Potency, µM (titrated, usually from 57.5 µM), actives largely listed as inhibitors. actives 0.23% (n = 120,000); also: nearly all actives have a fitted effect of over 60% in size
FMDV Renilla = FMDV antiviral activity by Renilla signal; actives 0.32% (n = 120,000); FMDV replicon cells, Renilla luciferase signal; Potency, µM (series often up to 57.5 µM), most hits filed as inhibitors; also: nearly all actives have a fitted effect of over 55% in size
A number is an active result; 0 = inactive; ? = inconclusive; ! = repeats disagree; [ ] = dose if it differs, or a comment. This is a sample that favours compounds with a hit; in the whole collection about 0.45% have one here. Calls follow the shape of the full dose curve.

SMILES | FMDV FLuc | FMDV Renilla
Cc1nc2nncn2c(NCc2ccc(Cl)cc2)c1C | ? | 1.41µM
CCOc1ccc(CN(CC)Cc2cc(=O)oc3ccc(OC)cc23)cc1 | ? | 25.1µM
COc1ccccc1CCNC(=O)Cn1ccc2cc(S(=O)(=O)N3CCCCC3)ccc21 | 0 | 28.2µM
COc1cc(C2Nc3ccccc3C(=O)N2C2CC2)ccc1O (stereo not drawn) | 0 | 0
Cc1ccc(-n2nc(CO)c(C(=O)NCC(c3ccccc3)c3ccccc3)n2)cc1 | 0 | 0
CC(=O)OC1CCC2(C=O)[C@H]3CCC4(C)C(C5=CC(=O)OC5)CCC4(O)[C@@H]3CCC2(O)C1 (stereo partly drawn) | 1.41µM | 2.51µM
COc1ccc(N2CCN(S(=O)(=O)c3csc(C(N)=O)c3)CC2)cc1 | 0 | 0
COc1cc(C(=O)Nc2ccccc2-c2nc(-c3ccc(C)cc3)no2)cc(OC)c1OC | 0 | 35µM
COc1ccc(-c2cc(C(F)(F)F)nc(S(C)(=O)=O)n2)cc1 | 0 | ?
COc1ccc(CNC(=O)c2ccccc2C(F)(F)F)cc1C(=O)O | 0 | 0
Cc1ccc(S(=O)(=O)CCC(=O)N2CCN(c3nc4c(C)c(Cl)ccc4s3)CC2)cc1 | 0 | 0
O=c1c2ccccc2nc(/C=C/c2cccc3ccccc23)n1-c1ccccc1Cl | ? | 25.1µM
CC(Nc1ccc2oc(C(C)(C)C)nc2c1)C(=O)N1CCCC1 (stereo not drawn) | 0 | 0
COc1ccc(OCCn2cc(C(C)=O)c3ccccc32)cc1 | 25.1µM | ?
O=C(Nc1ccc(OC(F)(F)F)cc1)c1cc2ccccn2n1 | 0 | 8.9µM
Cc1ccc(OCC(=O)Nc2nnc(SCc3cc(=O)c4ccccc4[nH]3)s2)cc1 | 0 | 0
COc1ccccc1-c1c(C)nn2c(SCC(=O)NCc3ccccc3)cc(C)nc12 | 0 | 0
COc1cc(OC)cc(C(=O)Nc2ccc3oc(=O)ccc3c2)c1 | 0 | 0
Cc1ccc(-c2nc(SCC(=O)N3CCCC3c3ccc4c(c3)OCCO4)n[nH]2)cc1 (stereo not drawn) | ? | 20µM
COc1ccc(NC(=O)COc2ccc(Cl)cc2Cl)c2cccnc12 | 2.51µM | ?
CC(Oc1cccc(Br)c1)c1nc(-c2ccncc2)no1 (stereo not drawn) | 0 | 0
CC12CC[C@H]3[C@@H](CCC4(O)CC(O)CCC34/C=N/O)C1(O)CCC2C1=CC(=O)OC1 (stereo partly drawn) | 1.41µM | 1.78µM
COc1ccccc1OC(=O)COc1c(C)cc(Br)cc1Cl | 0 | 0[1.06 µM]
CCOc1ccccc1Oc1ccc(CNC(=O)c2nccnc2N)cn1 | 15.8µM | 14.1µM
N#Cc1c(SCC(=O)NCCc2ccccc2)nc(N2CCOCC2)c2c1CCCC2 | 0 | 0
SMILES | FMDV FLuc | FMDV Renilla
O=C(NCC(c1ccccc1)c1ccccc1)c1nn(-c2ccccc2Cl)nc1CO | ? | 28.2µM!
CCc1ccc(-c2nnn(CC(=O)N3CCCC3c3ccc4c(c3)OCCO4)n2)cc1 (stereo not drawn) | 0 | 0
Cc1ccc(Nc2nc(C(=O)N3CCC(C(=O)NCc4ccccc4)CC3)cs2)cc1 | 0 | 0
COc1ccc(-n2nnnc2C2CCN(S(=O)(=O)c3cc(OC)ccc3OC)CC2)cc1 | ? | 25.1µM
O=c1oc2ccccc2cc1-c1csc(Nc2ccccc2Cl)n1 | 0 | 0
CCOc1ccccc1NC(=O)Cn1nc(N2CCN(c3ccccc3)CC2)ccc1=O | 0 | 0
Cc1ccc2c(c1)CCCN2C(=O)c1n[nH]c(=O)c2ccccc12 | 0 | 0
CS(=O)(=O)N1CCc2cc(C(=O)Nc3ccc(C(F)(F)F)cc3)ccc21 | ? | 31.6µM
CCc1ccc(-c2cc(C(=O)O)c3ccc(C)c(C)c3n2)cc1 | 0 | 0
CCCCn1c(=O)[nH]c(=O)c2c1nc(COC(=O)C1(c3ccc(Cl)cc3)CC1)n2CC | 0 | 0
O=C(Nc1ccncc1)c1cccc(OCc2ccc(F)cc2)c1 | ? | 6.31µM
COc1cc(CN2CCc3nc(N4CCN(c5ncccn5)CC4)ncc3C2)cc(OC)c1OC | ? | 7.08µM
CN(C)CCCNC(=O)c1cc(-c2ccccc2)nc2ccccc12 | 0 | 0
CCOc1ccccc1Oc1ccc(CNC(=O)Nc2cccnc2)cn1 | 0 | 0
Cc1ccc(OCCn2cc(C(=O)C3CC3)c3ccccc32)cc1 | 0 | 0
Cn1c(=O)c2c(nc(N(CCO)CCO)n2Cc2ccccc2)n(C)c1=O | 0 | 0
O=[N+]([O-])c1ccc(C(=C(c2ccccc2)c2ccccc2)c2ccc([N+](=O)[O-])cc2)cc1 | 2.51µM | 3.16µM
O=C(/C=C/c1ccc(Cl)cc1)c1ccccc1O | 0 | 0
Cc1ccc(-c2ccc(OC(=O)c3ccc(C)c(Br)c3)cc2)cc1 | 0 | 0
Cc1cc(C)cc(Nc2cc(C)nc3nncn23)c1 | 0 | 0
CCCCc1ccc(N=Cc2ccccc2O)cc1 | 0 | 0
C=CCNc1nc(C(=O)OCc2ccc(F)cc2)cs1 | 0 | 0
COc1ccc(C(=O)COC(=O)c2cc(S(N)(=O)=O)ccc2F)c(OC)c1 | 0 | 0
COc1ccc(C(=O)Nc2nc(-c3nnn(-c4ccccc4Br)c3C)ns2)cc1 | 14µM | 14µM
O=[N+]([O-])c1ccc(/C=C/c2ccccc2)cc1 | 0 | 0
O=c1c2ccccc2c(-c2ccccc2)nn1-c1cc(N2CCNCC2)ccc1[N+](=O)[O-] | 0 | 0
